Laboratory results published in the supplement of paper PMC9023506.
Structures can show the parent of a compound that is named as a salt.

These molecules were tested on Danio rerio larvae (5 dpf) (assay: activity during first hour (no stimuli), difference vs DMSO (percentage points (treated minus DMSO)); higher = more of the behaviour than the DMSO vehicle control). Details: 10 µM; exposure time: 3 h pre-incubation + 3 h imaging.
Experimental: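 5-dpf wild-type zebrafish larvae were imaged in 96-well plates. They were treated with 190 Tocris FDA-approved drugs at 10 µM (1 µl/ml DMSO) for 3 h before and 3 h during imaging at 28.5 °C, 48 larvae per drug. Automated image analysis gave % time moving and optomotor responses. Values are drug group mean minus DMSO vehicle mean (n=844), in percentage points, for 10 behaviours.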

Row | SMILES | activity during first hour
1 | C#C[C@]1(O)CC[C@H]2[C@@H]3CCC4=CC(=O)CC[C@@H]4[C@H]3CC[C@@]21CC [Levonorgestrel] | -8.15
2 | Cc1cccc(CN2CCN(C(c3ccccc3)c3ccc(Cl)cc3)CC2)c1 (stereo not given) [Meclizine dihydrochloride] | 29.1
3 | Cc1cc2c(s1)Nc1ccccc1N=C2N1CCN(C)CC1 [Olanzapine] | 8.05
4 | CN1CC[C@@H](NC(=O)Nc2ccc(C#N)cc2)C[C@@H]1c1nc2ccccc2[nH]1 | -8.92
5 | CC(=O)Oc1ccccc1C(=O)O [Aspirin] | -0.0609
6 | NS(=O)(=O)Cc1noc2ccccc12 [Zonisamide] | 3.75
7 | CC(C)c1nc(CN(C)C(=O)N[C@H](C(=O)N[C@@H](Cc2ccccc2)C[C@H](O)[C@H](Cc2ccccc2)NC(=O)OCc2cncs2)C(C)C)cs1 [Ritonavir] | -0.488
8 | Cc1c(-c2ccc(O)cc2)n(Cc2ccc(OCCN3CCCCCC3)cc2)c2ccc(O)cc12 [Bazedoxifene acetate] | -12.7
9 | O=C1CCc2ccc(OCCCCN3CCN(c4cccc(Cl)c4Cl)CC3)cc2N1 [Aripiprazole] | 8.28
10 | COc1ccc(C[C@@H](C)NC[C@H](O)c2ccc(O)c(NC=O)c2)cc1 [Arformoterol tartrate] | 45.9
11 | CCOC(=O)N1CCC(=C2c3ccc(Cl)cc3CCc3cccnc32)CC1 [Loratidine] | -17
12 | CC1=Nc2ccc(Cl)cc2S(=O)(=O)N1 [Diazoxide] | 6.7
13 | CN[C@H]1CC[C@@H](c2ccc(Cl)c(Cl)c2)c2ccccc21 [Sertraline hydrochloride] | -24.2
14 | Cn1nnc2c(C(N)=O)ncn2c1=O [Temozolomide] | 7.11
15 | Cc1ccc(-c2cc(C(F)(F)F)nn2-c2ccc(S(N)(=O)=O)cc2)cc1 [Celecoxib] | -5.35
16 | CN(CCOc1ccc(NS(C)(=O)=O)cc1)CCc1ccc(NS(C)(=O)=O)cc1 [Dofetilide] | 1.68
17 | CC(=O)Nc1ccc(O)cc1 [Acetaminophen] | 5.63
18 | Nc1nc(F)nc2c1ncn2[C@@H]1O[C@H](CO)[C@@H](O)[C@@H]1O [Fludarabine] | 3.66
19 | Nc1ncn([C@@H]2O[C@H](CO)[C@@H](O)[C@H]2O)c(=O)n1 [5-Azacytidine] | 4.78
20 | Brc1c(NC2=NCCN2)ccc2nccnc12 | -17

Row | SMILES | activity during first hour
21 | CCOc1cc(CC(=O)N[C@@H](CC(C)C)c2ccccc2N2CCCCC2)ccc1C(=O)O [Repaglinide] | 5.41
22 | Cc1ccsc1C(=CCCN1CCC[C@@H](C(=O)O)C1)c1sccc1C [Tiagabine hydrochloride] | 7.01
23 | NC(=O)OCC(COC(N)=O)c1ccccc1 [Felbamate] | -2.12
24 | C[C@]12CC[C@@H]3c4ccc(O)cc4C[C@@H](CCCCCCCCC[S+]([O-])CCCC(F)(F)C(F)(F)F)[C@H]3[C@@H]1CC[C@@H]2O (stereo not given in full) | 7.08
25 | CN1CC2c3ccccc3Oc3ccc(Cl)cc3C2C1 (stereo not given) [Asenapine maleate] | 38.5
26 | COc1c(C)c2c(c(O)c1C/C=C(\C)CCC(=O)OCCN1CCOCC1)C(=O)OC2 [Mycophenolate mofetil] | -1.93
27 | CC(C)COCC(CN(Cc1ccccc1)c1ccccc1)N1CCCC1 (stereo not given) [Bepridil hydrochloride] | 0.257
28 | CN(C)CCc1c[nH]c2ccc(C[C@H]3COC(=O)N3)cc12 [Zolmitriptan] | 7.82
29 | CCCc1nn(C)c2c(=O)[nH]c(-c3cc(S(=O)(=O)N4CCN(C)CC4)ccc3OCC)nc12 [Sildenafil citrate] | -13.4
30 | CNC(=O)c1cc(Oc2ccc(NC(=O)Nc3ccc(Cl)c(C(F)(F)F)c3)cc2)ccn1 [Sorafenib] | 3.08
31 | CC(C)OC(=O)C(C)(C)Oc1ccc(C(=O)c2ccc(Cl)cc2)cc1 [Fenofibrate] | 6.44
32 | CCOc1nc2cccc(C(=O)O)c2n1Cc1ccc(-c2ccccc2-c2noc(=O)[nH]2)cc1 [Azilsartan] | 3.52
33 | Nc1cccc2c1CN(C1CCC(=O)NC1=O)C2=O (stereo not given) [Lenalidomide] | -5.68
34 | CNS(=O)(=O)Cc1ccc2[nH]cc(CCN(C)C)c2c1 [Sumatriptan succinate] | 7.71
35 | CCCN(CCc1cccs1)[C@H]1CCc2c(O)cccc2C1 [Rotigotine hydrochloride] | -26.8
36 | CN(CCOc1ccc(CC2SC(=O)NC2=O)cc1)c1ccccn1 (stereo not given) [Rosiglitazone] | 2.2
37 | CCOc1nc2cccc(C(=O)O)c2n1Cc1ccc(-c2ccccc2-c2nnn[nH]2)cc1 [Candesartan] | 4.62
38 | CC(C)C(=O)Nc1ccc([N+](=O)[O-])c(C(F)(F)F)c1 [Flutamide] | -9.59
39 | Nc1ccn([C@@H]2O[C@H](CO)[C@@H](O)C2(F)F)c(=O)n1 [Gemcitabine hydrochloride] | -4.38
40 | CCCCc1nc(Cl)c(CO)n1Cc1ccc(-c2ccccc2-c2nnn[nH]2)cc1 [Losartan potassium] | 13
